# Experimental data reported in PubChem BioAssay AID720711 (National Center for Advancing Translational Sciences (NCATS), 2013).
# Among all 360,000 compounds or so, about 290 (0.081%) were called active. Calls follow the shape of the dose curve; as a rule, active = well fitted activation curve with a large enough effect; inconclusive = small, poorly fitted or top-dose-only effect; inactive = no such curve, though single readings can be large or run the other way. The sample as a whole holds a higher share of actives than the screen did.
# Target: Rap guanine nucleotide exchange factor 4 (Homo sapiens) (UniProt Q8WZA2)
# Sequence (Q8WZA2 whole entry, looked up): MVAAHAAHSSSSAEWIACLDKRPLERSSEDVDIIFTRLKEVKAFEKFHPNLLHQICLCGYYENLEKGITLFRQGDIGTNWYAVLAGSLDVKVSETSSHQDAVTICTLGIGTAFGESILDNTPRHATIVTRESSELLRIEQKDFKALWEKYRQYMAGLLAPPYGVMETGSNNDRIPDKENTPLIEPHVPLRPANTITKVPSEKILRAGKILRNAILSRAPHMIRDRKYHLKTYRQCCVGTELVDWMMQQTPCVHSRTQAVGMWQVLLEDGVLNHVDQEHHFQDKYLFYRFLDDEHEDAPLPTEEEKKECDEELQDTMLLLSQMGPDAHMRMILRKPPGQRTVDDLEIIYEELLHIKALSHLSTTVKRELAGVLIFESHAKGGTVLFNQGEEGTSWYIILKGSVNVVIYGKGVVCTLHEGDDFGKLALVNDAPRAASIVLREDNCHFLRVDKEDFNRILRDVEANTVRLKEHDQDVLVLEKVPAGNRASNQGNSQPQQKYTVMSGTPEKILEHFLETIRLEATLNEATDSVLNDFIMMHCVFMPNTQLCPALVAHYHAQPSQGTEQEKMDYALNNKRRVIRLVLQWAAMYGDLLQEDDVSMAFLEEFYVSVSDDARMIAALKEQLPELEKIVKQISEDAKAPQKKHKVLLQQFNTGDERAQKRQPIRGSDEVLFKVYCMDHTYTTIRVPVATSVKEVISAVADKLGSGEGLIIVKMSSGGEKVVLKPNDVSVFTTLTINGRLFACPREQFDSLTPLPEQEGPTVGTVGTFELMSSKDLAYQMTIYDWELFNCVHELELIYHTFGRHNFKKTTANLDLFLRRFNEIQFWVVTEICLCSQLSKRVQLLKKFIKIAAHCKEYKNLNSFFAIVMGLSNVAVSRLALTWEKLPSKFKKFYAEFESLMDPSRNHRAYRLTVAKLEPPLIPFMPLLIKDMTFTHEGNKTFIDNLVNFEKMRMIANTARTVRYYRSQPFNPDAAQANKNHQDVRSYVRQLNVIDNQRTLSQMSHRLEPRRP
# Test: qHTS for Agonist of cAMP-regulated guanine nucleotide exchange factor 4 (EPAC2): primary screen; also: nearly all actives have a fitted effect of over 50% in size
# Conditions: biochemical qHTS; Potency: EPAC2 activation; series mostly up to 154 µM; activation: at the top concentration
# From the text: In multi-cellular eukaryotic organisms, the effects of cAMP are transduced by two ubiquitously-expressed intracellular cAMP receptors, the classic protein kinase A/cAMP-dependent protein kinase (PKA/cAPK) and the more recently discovered exchange protein directly activated by cAMP/cAMP-regulated guanine nucleotide exchange factor (EPAC/cAMP-GEF). Both PKA and EPAC are ubiquitously expressed in all tissues, and an increase in intracellular cAMP levels will lead to the activation of both PKA and EPAC. Therefore, careful dissections of the individual role and relative contribution of EPAC and PKA within the overall cAMP signaling in various model systems are critical for further elucidating the mechanism of cAMP signaling. To date no EPAC-specific antagonists and agonist, as well as isoform-specific agonists have been reported, and developing EPAC-specific pharmacological probes to determine the physiological functions that EPAC play in the overall cAMP-mediated signaling remains a major challenge within the research field. Furthermore, identified regulators of EPAC may lead to new mechanism-based therapeutic strategies specifically targeting the EPAC / cAMP-signaling components as EPAC has been implicated to play important roles in major human pathological conditions such as diabetes, heart disease, and cancer.
# This qHTS will be used to screen the Molecular Libraries Small Molecule Repository (MLSMR) as a concentration-titration series using the NCGC unique quantitative screening (qHTS) platform to find activators for EPAC2. In addition, this assay will also be used as a counterscreen for the EPAC1 qHTS. This fluorescent based assay is developed and validated for EPAC2 that measures exchange using EPAC effector Rap1 complex with BODIPY-GDP, a GDP analog with a tethered fluorophores. Activators are identified by monitoring the change in fluorescence signal as the exchanged free BODIPY-GDP has a reduced fluorescence compared to Rap1-bound BODIPY-GDP. […] in signal (activation) is the desired outcome for the EPAC2 agonist while no activity in this assay is desired for the EPAC1 agonist counterscreen.
# [1] de Rooij, J., Zwartkruis, F. J., Verheijen, M. H., Cool, R. H., Nijman, S. M., Wittinghofer, A., and Bos, J.L. (1998) Nature 396, 474-477
# [2] Kawasaki, H., Springett, G. M., Mochizuki, N., Toki, S., Nakaya, M., Matsuda, M., Housman, D. E., and Graybiel, A. M. (1998) Science 282, 2275-2279
# NIH Chemical Genomics Center [NCGC]
# NIH Molecular Libraries Probe Centers Network [MLPCN]
# Assay Submitter (PI): Xiaodong Cheng, The University of Texas, Medical Branch
# Briefly, three uL of reagents (100 nM EPAC2, 250 nM RAP1B-BODIPY-GDP, 50 uM GDP) were dispensed into a 1536-well Greiner black solid-bottom medium binding assay plate. Controls and test compounds (23 nL) were transferred to the plate via a Kalypsys pin tool equipped with a 1536-pin array. The plates were centrifuged at 1,000 rpm for 15 seconds followed by 5 minute incubation at room temperature. The assay plates were read at 5 minute intervals for 30 minutes in the ViewLux plate reader using 480nm excitation and 540nm emission filters. The results were normalized to the agonist positive control of 6.5 mM cAMP.
# Potency is read from the fitted curve at half-maximal effect.
Compound,activation,Potency
CCn1cc(NC(=O)Nc2ccc(OC)c(OC)c2)c(C(N)=O)n1,-3.89% (inactive),–
Cc1ccc(CNC(=O)c2cccc3c2C(=O)c2ccc(N4CCC(C)CC4)cc2S3(=O)=O)cc1,–,89.1 µM (active)
O=C(CSc1ccc(-c2cccs2)nn1)Nc1ccccc1F,5.38% (inactive),–
CC(C)(C)NC(=O)Cn1c(SCC(=O)Nc2nccs2)nc2ccccc21,2.92% (inactive),–
COc1ccc(NC(=O)CN(C)S(=O)(=O)c2ccccc2)cc1OC,15.6% (inactive),–
COc1ccc(S(=O)(=O)NC(CC(=O)NCc2ccccc2OC)c2ccco2)cc1 (centres undefined),-3.25% (inactive),–
CCOC(=O)[C@]12CCCC=C1N(CCC1=CCCCC1)C(=O)[C@H](CC(=O)N1CCCCC1)C2,0.794% (inactive),–
CC(C)N1C(=S)SC(C)(C)C1n1oc(=O)n(-c2ccc(Cl)c(Cl)c2)c1=O (centres undefined),16.2% (inactive),–
Cc1ccc(S(=O)(=O)N2CCC(C(=O)N[C@@H](C)C(=O)NCCc3ccccc3)CC2)cc1,8.21% (inactive),–
COCCN1CCN(C(=O)c2cc(COc3ccc(F)cc3Cl)on2)CC1,-3.51% (inactive),–
COc1cccc(N(CC(=O)NC2CCCC2)C(=O)CCCC(=O)Nc2ccccn2)c1,9.06% (inactive),–
O=C(COC(=O)C1CC2C=CC1C2)Nc1ccccc1 (centres undefined),6.21% (inactive),–
O=C(c1ccccc1)C(Cn1cncn1)C(Sc1ccccc1)c1ccccc1 (centres undefined),-7.26% (inactive),–
Cc1ccc(N=Cc2c(O)n(-c3nccs3)c(=O)c3ccccc23)c(C)c1,–,70.8 µM (active)
CCCCN1C(=O)C(CC(=O)NC(c2ccccc2)c2ccccc2)CC(C(=O)N2CCOCC2)=C1C (centres undefined),5.77% (inactive),–
CCC1C(C#N)=C(SC)NC2=C1C(=O)CC(C)(C)C2 (centres undefined),-8.31% (inactive),–
C=C1C(=O)OC2C1CCC(C)=CCCC1(C)OC21 (centres undefined),8.7% (inactive),–
CN1C(CC(=O)Nc2ccc(Br)cc2)c2ccccc2CC1(C)C (centres undefined),2.28% (inactive),–
CCc1nn(CCCC(=O)NCc2ccc(C)cc2)c(=O)c2cc3occc3n12,2.33% (inactive),–
Cc1ccccc1C#CC1=CC(=O)CC(C)(C)C1,7.28% (inactive),–
O=C(Cn1nnc2ccccc2c1=O)NCc1ccc(Cl)cc1,6.7% (inactive),–
CN(CCOc1ccc(Br)cc1)CC(=O)Nc1cccc(S(=O)(=O)NC2=NCCC2)c1,8.89% (inactive),–
COc1ccccc1CCNC(=O)c1c(C)nn(CC(C)C)c1Cl,0.392% (inactive),–
COC(=O)[C@@]12C[C@@H](CC(=O)NCCCCc3ccccc3)C(=O)N(Cc3ccccc3)C1=CCC(C)(C)C2,6.14% (inactive),–
COc1cc(-c2nnn(CC(=O)NCc3ccccc3)n2)cc(OC)c1OC,-6.33% (inactive),–
O=C(Nc1ccc2c(c1)C(=O)OC2)Nc1cccc2ccccc12,11.6% (inactive),–
O=C(NCCCN1CCCCC1)C1CCCN(c2ncnc3c2nc2n3CCCCC2)C1 (centres undefined),5.8% (inactive),–
CCc1ccccc1N(CC(=O)NCC1CCCO1)C(=O)CCC(=O)Nc1nccs1 (centres undefined),2.7% (inactive),–
O=C(CNC(=O)c1ccccc1F)OCC(=O)c1c[nH]c2ccccc12,-5.16% (inactive),–
